Several values for one entry are separate records, joined by “and”; a condition that tells them apart may be missing. Identical values can stand only once. The whole screen tested about 5,500 compounds, of which about 2,000 (36%) were called active. Roughly 18% stayed inconclusive and do not appear here. Cut-off read from the data, not from the text of the source: active = normalized growth mostly below about 0.91 (no sharp cut-off); inconclusive = no clear call, values can overlap the other calls; inactive = mostly above about 0.92. The list shows a part of the results.
Assay: chemical genetic growth profiling, strain panel (AID 1159580);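 note: tested at 20 µM; growth read once vehicle control cultures reached saturation at 30 °C; 1 = growth at the plate median or of vehicle wells; lower values mean less growth of the strain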
Details: S. cerevisiae deletion strains, growth OD

Measured: normalized growth

CCCCCC(C)N (stereo unspecified)
inactive: locus YAL013W, strain DEP1, stronger effect = lower value 1.01 | locus YAL021C, strain ccr4, stronger effect = lower value 1.02 | locus YAL026C, strain drs2, stronger effect = lower value 1.02 | locus YAL030W, strain snc1, stronger effect = lower value 1.02 | locus YBL061C, strain skt5, stronger effect = lower value 1.03 | locus YBR009C, strain hhf1, stronger effect = lower value 1.03 | locus YBR021W, strain FUR4, stronger effect = lower value 1.01 | locus YBR023C, strain chs3, stronger effect = lower value 1.05 | locus YBR171W, strain sec66, stronger effect = lower value 1.04 | locus YBR229C, strain ROT2, stronger effect = lower value 1.01 | locus YBR231C, strain swc5, stronger effect = lower value 1.04 | locus YBR279W, strain paf1, stronger effect = lower value 1.02 | locus YCL011C, strain gbp2, stronger effect = lower value 1.02 | locus YCL016C, strain dcc1, stronger effect = lower value 1.03 | locus YCL029C, strain bik1, stronger effect = lower value 0.994 | locus YCL061C, strain MRC1, stronger effect = lower value 1.02 | locus YCL069W, strain vba3, stronger effect = lower value 1.03 | locus YCR088W, strain abp1, stronger effect = lower value 1.02 | locus YDL005C, strain med2, stronger effect = lower value 1.04 | locus YDL035C, strain GPR1, stronger effect = lower value 1.02 | locus YDL040C, strain nat1, stronger effect = lower value 1.03 | locus YDL074C, strain BRE1, stronger effect = lower value 1.02 | locus YDL101C, strain DUN1, stronger effect = lower value 1 | locus YDL134C, strain PPH21, stronger effect = lower value 1.02 | locus YDL185W, strain tfp1, stronger effect = lower value 0.999 | locus YDL192W, strain arf1, stronger effect = lower value 0.997 | locus YDR001C, strain nth1, stronger effect = lower value 1.02 | locus YDR069C, strain doa4, stronger effect = lower value 1.01 | locus YDR101C, strain arx1, stronger effect = lower value 0.99 | locus YDR137W, strain rgp1, stronger effect = lower value 1.08 | locus YDR150W, strain NUM1, stronger effect = lower value 1.02 | locus YDR159W, strain sac3, stronger effect = lower value 1.02 | locus YDR162C, strain NBP2, stronger effect = lower value 1.01 | locus YDR195W, strain ref2 1.03 | locus YDR297W, strain sur2, stronger effect = lower value 1.02 | locus YDR318W, strain mcm21, stronger effect = lower value 0.994 | locus YDR334W, strain swr1, stronger effect = lower value 1.02 | locus YDR335W, strain msn5, stronger effect = lower value 1.03 | locus YDR388W, stronger effect = lower value 0.993 | locus YDR392W, strain spt3, stronger effect = lower value 0.996 | locus YDR502C, strain sam2, stronger effect = lower value 0.993 | locus YEL003W, strain gim4, stronger effect = lower value 1.02 | locus YEL037C, strain rad23, stronger effect = lower value 1.02 | locus YEL061C, strain CIN8 (second series), stronger effect = lower value 1.03 | locus YEL061C, strain CIN8, stronger effect = lower value 1.01 | locus YER015W, strain faa2, stronger effect = lower value 1.02 | locus YER016W, strain bim1, stronger effect = lower value 1.02 | locus YER110C, stronger effect = lower value 0.989 | locus YER111C, strain swi4, stronger effect = lower value 1.03 | locus YER155C, strain BEM2 (second series), stronger effect = lower value 1 | locus YER155C, strain BEM2, stronger effect = lower value 1.02 | locus YER167W, strain BCK2, stronger effect = lower value 1.01 | locus YFR010W, strain ubp6, stronger effect = lower value 1.02 | locus YGL078C, strain dbp3, stronger effect = lower value 0.995 | locus YGL086W, strain mad1, stronger effect = lower value 1.01 | locus YGL167C, strain pmr1, stronger effect = lower value 1.03 | locus YGL173C, strain kem1, stronger effect = lower value 1.03 | locus YGL227W, strain vid30, stronger effect = lower value 1.02 | locus YGL240W, strain doc1, stronger effect = lower value 1.02 | locus YGL248W, strain PDE1, stronger effect = lower value 1 | locus YGL253W, strain hxk2, stronger effect = lower value 1.03 | locus YGR078C, strain PAC10, stronger effect = lower value 0.908 | locus YGR135W, strain pre9, stronger effect = lower value 0.996 | locus YGR229C, strain SMI1, stronger effect = lower value 1.01 | locus YGR252W, strain gcn5, stronger effect = lower value 1.05 | locus YHR027C, strain rpn1, stronger effect = lower value 1.02 | locus YHR030C, strain SLT2, stronger effect = lower value 1.02 and 1.01 | locus YHR079C, strain IRE1 (second series), stronger effect = lower value 0.996 | locus YHR079C, strain IRE1, stronger effect = lower value 0.99 | locus YHR094C, strain hxt1, stronger effect = lower value 0.998 | locus YHR129C, strain ARP1, stronger effect = lower value 1.01 | locus YHR142W, strain chs7, stronger effect = lower value 1.04 | locus YHR200W, strain rpn10, stronger effect = lower value 0.996 | locus YIL066C, strain RNR3, stronger effect = lower value 1.02 | locus YIL073C, strain SPO22, stronger effect = lower value 0.987 | locus YIL125W, strain kgd1, stronger effect = lower value 1 | locus YIR030C, strain dcg1, stronger effect = lower value 0.996 | locus YJL092W, strain hpr5, stronger effect = lower value 1.02 | locus YJL095W, strain BCK1 (second series), stronger effect = lower value 1.02 | locus YJL095W, strain BCK1, stronger effect = lower value 0.999 and 1 | locus YJL115W, strain asf1, stronger effect = lower value 1.02 | locus YJL129C, strain trk1, stronger effect = lower value 1.05 | locus YJL134W, strain LCB3, stronger effect = lower value 1 | locus YJL154C, strain vps35, stronger effect = lower value 1.01 | locus YJL164C, strain tpk1, stronger effect = lower value 1.02 | locus YJL166W, strain qcr8, stronger effect = lower value 1.02 | locus YJL168C, strain set2, stronger effect = lower value 0.991 | locus YJL187C, strain SWE1 (second series), stronger effect = lower value 1.01 | locus YJL187C, strain SWE1, stronger effect = lower value 1.02 | locus YJR043C, strain POL32, stronger effect = lower value 0.998 | locus YJR066W, strain TOR1, stronger effect = lower value 0.942

Reference: PubChem BioAssay AID1159580 (chemical genetic matrix, 2015)
